Test results from PubChem BioAssay AID1159580 (chemical genetic matrix, 2015).
Hit rate of the full screen: of about 5,500 compounds, about 2,000 (36%) were called active. Not shown: some 18% with an inconclusive outcome. Rule as the data show it: active = normalized growth mostly below about 0.91 (no sharp cut-off); inconclusive = no clear call, values can overlap the other calls; inactive = mostly above about 0.92. This is one part of the list.

Test: chemical genetic growth profiling, strain panel (AID 1159580);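 also: tested at 20 µM; growth read once vehicle control cultures reached saturation at 30 °C; 1 = growth at the plate median or of vehicle wells; lower values mean less growth of the strain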
Details: S. cerevisiae deletion strains, growth OD

Measured: normalized growth

COc1cc(OC)c2c(=O)c(-c3ccc4c(c3)OCO4)coc2c1
inactive: locus YAL021C, strain ccr4, stronger effect = lower value 1.01 | locus YAL026C, strain drs2, stronger effect = lower value 0.982 | locus YAL030W, strain snc1, stronger effect = lower value 0.977 | locus YBL061C, strain skt5, stronger effect = lower value 0.979 | locus YBR009C, strain hhf1, stronger effect = lower value 0.984 | locus YBR023C, strain chs3, stronger effect = lower value 0.989 | locus YBR171W, strain sec66, stronger effect = lower value 0.969 | locus YBR231C, strain swc5, stronger effect = lower value 1 | locus YBR279W, strain paf1, stronger effect = lower value 0.992 | locus YCL011C, strain gbp2, stronger effect = lower value 0.981 | locus YCL016C, strain dcc1, stronger effect = lower value 0.986 | locus YCL061C, strain MRC1, stronger effect = lower value 0.996 | locus YCL069W, strain vba3, stronger effect = lower value 0.983 | locus YCR088W, strain abp1, stronger effect = lower value 0.979 | locus YDL005C, strain med2, stronger effect = lower value 0.997 | locus YDL040C, strain nat1, stronger effect = lower value 0.981 | locus YDR001C, strain nth1, stronger effect = lower value 0.98 | locus YDR069C, strain doa4, stronger effect = lower value 0.998 | locus YDR137W, strain rgp1, stronger effect = lower value 1.01 | locus YDR159W, strain sac3, stronger effect = lower value 1.01 | locus YDR195W, strain ref2 0.988 | locus YDR297W, strain sur2, stronger effect = lower value 0.989 | locus YDR334W, strain swr1, stronger effect = lower value 0.991 | locus YDR335W, strain msn5, stronger effect = lower value 1 | locus YDR392W, strain spt3, stronger effect = lower value 0.802 | locus YEL003W, strain gim4, stronger effect = lower value 0.992 | locus YEL037C, strain rad23, stronger effect = lower value 0.993 | locus YEL061C, strain CIN8 (second series), stronger effect = lower value 0.986 | locus YER015W, strain faa2, stronger effect = lower value 1 | locus YER016W, strain bim1, stronger effect = lower value 0.987 | locus YER111C, strain swi4, stronger effect = lower value 1.01 | locus YER155C, strain BEM2 (second series), stronger effect = lower value 0.942 | locus YFR010W, strain ubp6, stronger effect = lower value 1 | locus YGL167C, strain pmr1, stronger effect = lower value 0.984 | locus YGL173C, strain kem1, stronger effect = lower value 0.985 | locus YGL227W, strain vid30, stronger effect = lower value 0.978 | locus YGL240W, strain doc1, stronger effect = lower value 1.02 | locus YGL253W, strain hxk2, stronger effect = lower value 0.977 | locus YHR013C, strain ard1, stronger effect = lower value 0.971 | locus YHR027C, strain rpn1, stronger effect = lower value 1 | locus YHR030C, strain SLT2, stronger effect = lower value 1.05 | locus YHR079C, strain IRE1, stronger effect = lower value 1.05 | locus YHR142W, strain chs7, stronger effect = lower value 0.931 | locus YJL092W, strain hpr5, stronger effect = lower value 0.978 | locus YJL095W, strain BCK1 (second series), stronger effect = lower value 0.984 | locus YJL095W, strain BCK1, stronger effect = lower value 1.03 | locus YJL115W, strain asf1, stronger effect = lower value 0.992 | locus YJL129C, strain trk1, stronger effect = lower value 0.918 | locus YJL154C, strain vps35, stronger effect = lower value 0.991 | locus YJL164C, strain tpk1, stronger effect = lower value 0.98 | locus YJL166W, strain qcr8, stronger effect = lower value 0.99 | locus YJL187C, strain SWE1, stronger effect = lower value 0.996 | locus YJR066W, strain TOR1, stronger effect = lower value 0.99 | locus YKL160W, strain elf1, stronger effect = lower value 0.991 | locus YKR026C, strain gcn3, stronger effect = lower value 0.98 | locus YKR091W, strain srl3, stronger effect = lower value 0.986 | locus YLL001W, strain dnm1, stronger effect = lower value 0.977 | locus YLL026W, stronger effect = lower value 0.985 | locus YLL041C, strain sdh2, stronger effect = lower value 0.99 | locus YLR027C, strain aat2, stronger effect = lower value 0.979 | locus YLR113W, strain HOG1, stronger effect = lower value 1.08 | locus YLR221C, strain rsa3, stronger effect = lower value 0.961 | locus YLR258W, strain gsy2, stronger effect = lower value 0.976 | locus YLR262C, strain YPT6 (second series), stronger effect = lower value 1.04 | locus YLR320W, strain mms22, stronger effect = lower value 0.964 | locus YLR342W, strain FKS1, stronger effect = lower value 0.983 | locus YLR357W, strain rsc2, stronger effect = lower value 0.987 | locus YLR370C, strain arc18, stronger effect = lower value 0.99 | locus YLR384C, strain iki3, stronger effect = lower value 0.99 | locus YML120C, strain ndi1, stronger effect = lower value 0.967 | locus YMR058W, strain fet3, stronger effect = lower value 0.983 | locus YMR125W, strain sto1, stronger effect = lower value 0.989 | locus YMR129W, stronger effect = lower value 0.981 | locus YMR205C, strain PFK2, stronger effect = lower value 0.962 | locus YMR231W, strain pep5, stronger effect = lower value 0.987 | locus YNL071W, strain lat1, stronger effect = lower value 0.954 | locus YNL183C, strain NPR1, stronger effect = lower value 0.984 | locus YNL209W, strain ssb2, stronger effect = lower value 0.985 | locus YNL248C, strain rpa49, stronger effect = lower value 1.02 | locus YNL322C, strain KRE1 (second series), stronger effect = lower value 0.983 | locus YNR049C, strain mso1, stronger effect = lower value 0.995 | locus YOR001W, strain rrp6, stronger effect = lower value 0.994 | locus YOR070C, strain gyp1, stronger effect = lower value 0.999 | locus YOR080W, strain dia2, stronger effect = lower value 1 | locus YOR083W, strain WHI5, stronger effect = lower value 0.98 | locus YOR106W, strain vam3, stronger effect = lower value 0.986 | locus YOR231W, strain MKK1, stronger effect = lower value 1.07 | locus YOR265W, strain rbl2, stronger effect = lower value 0.99 | locus YOR270C, strain vph1, stronger effect = lower value 0.922 | locus YOR290C, strain snf2, stronger effect = lower value 0.957 | locus YPL051W, strain arl3, stronger effect = lower value 1.01 | locus YPL078C, strain atp4, stronger effect = lower value 0.983 | locus YPL106C, strain sse1, stronger effect = lower value 0.987 | locus YPL240C, strain hsp82, stronger effect = lower value 0.984 | locus YPL256C, strain CLN2, stronger effect = lower value 1.05
